Screening data as filed in PubChem.
A selection: hits, their analogues and other compounds. The true share with any hit is near 1.4%.
MbtI inh: MbtI salicylate synthase inhibitors, primary screen, biochemical, fluorescence intensity; P9WFX0; purified MbtI enzyme, fluorescence intensity read-out; inhibition, % (test concentration not listed); hit rate 0.89% among 100,000; AID 493033, 2011; in the data active = inhibition mostly above about 56%, no sharp cut-off; inactive = mostly below about 77%
Target sequence (P9WFX0 whole entry, looked up): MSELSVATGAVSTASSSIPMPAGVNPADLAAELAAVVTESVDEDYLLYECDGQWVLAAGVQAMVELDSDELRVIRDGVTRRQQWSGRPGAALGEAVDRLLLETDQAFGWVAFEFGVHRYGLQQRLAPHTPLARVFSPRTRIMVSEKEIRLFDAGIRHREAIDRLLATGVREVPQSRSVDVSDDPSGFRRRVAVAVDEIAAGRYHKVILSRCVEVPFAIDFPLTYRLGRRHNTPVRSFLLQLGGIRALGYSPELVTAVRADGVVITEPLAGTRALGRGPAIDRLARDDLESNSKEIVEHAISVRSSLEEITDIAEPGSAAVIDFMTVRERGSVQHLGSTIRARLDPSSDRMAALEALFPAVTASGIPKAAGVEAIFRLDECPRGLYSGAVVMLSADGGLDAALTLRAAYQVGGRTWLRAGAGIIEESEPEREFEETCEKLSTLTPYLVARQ
AID504770: growth inhibition of E. coli YBA685, primary screen, V. cholerae RctB inhibitors; E. coli YBA685 rctB-dependent plasmid, OD600 growth, 3 h; hits give low values; z-score (test concentration not listed); hit rate 0.27% among 130,000; AID 504770, 2011; in the data active = z-score below about -2, passing the limit was not always enough
MenB inh: M. tuberculosis MenB inhibitors, primary screen, biochemical, absorbance; MenB enzyme assay, absorbance read-out; inhibition, % (test concentration not listed); AID 540299, 2011; hit rate 0.43% among 100,000; in the data active = inhibition above about 21%, passing the limit was not always enough
Polio RdRp inh: poliovirus RdRp elongation inhibitors, primary screen, biochemical, fluorescence polarization, total intensity; poliovirus polymerase elongation; hits give low values; % elongation, % (compound at 16.7 µg/mL); hit rate 0.66% among 150,000; AID 588519, 2011; in the data active = % elongation below about 90%
* hit, by the source's call; ! = a repeat was not active.

Screening COCCCNC1CC(=O)N(c2ccc(OC)cc2)C1=O (configuration not stated) returned MbtI inh -1, AID504770 -0.4, MenB inh 5 and Polio RdRp inh 101.
CN(C)c1ccc(C2=CC=CC(=C3C=CC(=[N+](C)C)C=C3)O2)cc1 was read as MbtI inh 84*, AID504770 1, MenB inh -53 and Polio RdRp inh 99.
COc1cc(C2NC(=O)NC3=C2C(=O)N(Cc2ccc(F)cc2)C3)cc(OC)c1OC (configuration not stated) was read as MbtI inh 1, AID504770 -0.65, MenB inh -10 and Polio RdRp inh 104.
`COc1nc(NC(=O)NS(=O)(=O)Nc2cccc3cccnc23)nc(OC)n1` gave MbtI inh 2, AID504770 0.55, MenB inh 7 and Polio RdRp inh 79*.
Screening COc1nc(C)cc(C)c1C(=O)O returned AID504770 -0.15.
CN(C)S(=O)(=O)c1ccc(S(=O)(=O)N2CCC(c3nc4ccccc4s3)CC2)cc1 was read as MbtI inh 2, AID504770 -0.75, MenB inh 29* and Polio RdRp inh 102.
O=C(O)c1c[nH]c2ccccc2c1=O was read as MbtI inh 30, AID504770 0.5, MenB inh -24 and Polio RdRp inh 108.
For O=c1[nH][nH]c(=S)n1CCc1ccccc1 the results were MbtI inh 68*, AID504770 -0.55, MenB inh -13 and Polio RdRp inh 93.
c1cc2c(cc1CNc1ccc(N3CCCC3)cc1)OCO2 was read as MbtI inh 43, AID504770 -0.7, MenB inh -37 and Polio RdRp inh 105.
CCOC(=O)C(C)Sc1nnc(CNC(=O)C23CC4CC(CC(C4)C2)C3)n1-c1ccccc1 (configuration not stated) was read as MbtI inh 4, AID504770 1.5, MenB inh -33 and Polio RdRp inh 100.
For CCc1cc(C(=O)O)n(C)n1 the results were MbtI inh 3, AID504770 0.45, MenB inh 29* and Polio RdRp inh 102.
`CCC(=O)Nc1cccc2cccnc12` gave MbtI inh 6, AID504770 1.4, MenB inh -9 and Polio RdRp inh 102.
`CN(C)C(=O)COc1ncnc2ccccc12` gave MbtI inh -1, AID504770 -0.6 and Polio RdRp inh 102.
For COc1ccc(NC(=O)c2c(NCc3ccc(N(C)C)cc3)sc3c2CCC3)cc1 the results were Polio RdRp inh 86*.
For COc1ccc(CCN(C)c2nc(N)c3c(N)nc(SCC(=O)O)cc3c2C#N)cc1OC the results were MbtI inh -110, AID504770 -1.1, MenB inh -28 and Polio RdRp inh 72*.
CN(C)c1cccc(N(C)C)c1CNC(=O)Nc1ccc(Cl)cc1 was read as MbtI inh 14, AID504770 0.1, MenB inh -19 and Polio RdRp inh 104.
Screening O=c1oc(Cl)c(Cl)c2ccccc12 returned MbtI inh 4, MenB inh -9 and Polio RdRp inh 90*!.
Screening O=C(c1ccco1)n1c(=S)nc2ccccn21 returned AID504770 0, MenB inh -16 and Polio RdRp inh 83*.
`Cc1ccc(C(=O)c2sc(Nc3ccc(F)cc3)c(C#N)c2N)cc1` gave Polio RdRp inh 77*.
Screening Cc1sc2c(c1C)CSC(C(=O)O)=C2 returned MbtI inh 98*, AID504770 -1.4, MenB inh -20 and Polio RdRp inh 100.
CN(C)c1ccc(C(=C2C=CC(=[N+](C)C)C=C2)c2ccc(N(C)C)cc2)cc1 was read as MbtI inh 9, AID504770 5.7, MenB inh 6 and Polio RdRp inh 98.
For S=C(Cc1ccc2c(c1)OCCO2)N1CCOCC1 the results were MbtI inh 92*, AID504770 -0.1, MenB inh -49 and Polio RdRp inh 83*.
CCCn1c(SCC(=O)c2cccs2)n[nH]c1=O was read as MbtI inh 64*, AID504770 0.2 and MenB inh -15.
`O=C1NC(=O)C(c2ccccc2)N1` (configuration not stated) gave MbtI inh -3, AID504770 -1.1, MenB inh -2 and Polio RdRp inh 106.
`O=C(CSc1n[nH]c(Cc2ccccc2)n1)NC1CCCCC1` gave MbtI inh -9, AID504770 0.85, MenB inh -9 and Polio RdRp inh 98.
Screening N#CC(C#N)=C/C=C(\Sc1nnnn1-c1ccccc1)c1ccccc1 returned MbtI inh 84*, AID504770 -0.35, MenB inh -10 and Polio RdRp inh 98.
N#CC(CC(=O)c1ccccc1)c1ccccc1 (configuration not stated) was read as AID504770 -0.85, MenB inh -10 and Polio RdRp inh 105.
O=C(c1cc(O)ccc1O)c1coc2ccc(O)cc12 was read as MbtI inh 100*, AID504770 0.55, MenB inh 13 and Polio RdRp inh 101.
